Experimental data taken from PubChem BioAssay.
Several values for one entry are separate records, joined by “and”; a condition that tells them apart may be missing. Equal values may be shown once. Activity calls are given as the source filed them.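 Rule for the calls, unless noted: active = at least 20% inhibition of 6-phosphogluconate dehydrogenase activity; inactive = the rest.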

Tested on: not listed separately
Assay: compounds distorting NS3 helicase fluorescence signal – biochemical, NIH Clinical Collection, artefact control for HCV NS3 helicase inhibitor project (AID 743272; call rule not given here;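 note: HCV NS3 helicase with a Cy5 labelled single stranded DNA probe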)
Conditions: fluorescence interference counterscreen, HCV NS3 helicase assay; stronger effect = lower value

Q: With `COC(=O)[C@H](c1ccccc1Cl)N1CCc2sccc2C1` as the molecule, how does the fluorescence ratio read?
A: 1 (inactive)

Q: Which fluorescence ratio does the source give for `COc1ccc(/C=C/C(=O)Nc2ccccc2C(=O)O)cc1OC` here?
A: 0.99 (inactive)

Q: With `CC1=C(/C=C/C(C)=C/C=C/C(C)=C\C(=O)O)C(C)(C)CCC1` as the molecule, how does the fluorescence ratio read?
A: 0.99 (inactive)

Q: For `Cc1cccc(C)c1NC(=O)C1CCCCN1C` (stereo not given), which fluorescence ratio is on record?
A: 0.95 (inactive)

Q: For `CN(C)c1nc(N(C)C)nc(N(C)C)n1`, which fluorescence ratio is on record?
A: 0.99 (inactive)

Q: For `CC[C@H]1OC(=O)[C@H](C)[C@@H](O[C@H]2C[C@@](C)(OC)[C@@H](O)[C@H](C)O2)[C@H](C)[C@@H](O[C@@H]2O[C@H](C)C[C@H](N(C)C)[C@H]2O)[C@](C)(OC)C[C@@H](C)C(=O)[C@H](C)[C@@H](O)[C@]1(C)O`, which fluorescence ratio is on record?
A: 0.99 (inactive)

Q: With `CNCCC(Oc1ccc(C(F)(F)F)cc1)c1ccccc1` (stereo not given) as the molecule, how does the fluorescence ratio read?
A: 1.03 (inactive)

Q: Which fluorescence ratio does the source give for `CS(=O)(=O)c1ccc(C2=C(c3ccccc3)C(=O)OC2)cc1` here?
A: 0.97 (inactive)

Q: Which fluorescence ratio does the source give for `Cc1occc(=O)c1O` here?
A: 0.97 (inactive)

Q: With `Nc1ncnc2c1ncn2[C@@H]1O[C@H](CO)[C@@H](O)[C@@H]1O` as the molecule, how does the fluorescence ratio read?
A: 1 (inactive)

Q: Which fluorescence ratio does the source give for `CC(C)NCC(O)COc1ccc(CC(N)=O)cc1` (stereo not given) here?
A: 0.98 (inactive)

Q: For `C[N+]1(C)CCCC(OC(=O)C(O)(c2ccccc2)c2ccccc2)C1` (stereo not given), which fluorescence ratio is on record?
A: 0.96 (inactive)

Q: Which fluorescence ratio does the source give for `CC(C)NCC(O)COc1cccc2ccccc12` (stereo not given) here?
A: 0.93 (inactive)

Q: With `CCc1ccc(CCOc2ccc(CC3SC(=O)NC3=O)cc2)nc1` (stereo not given) as the molecule, how does the fluorescence ratio read?
A: 0.9 (inactive)

Q: For `CCCCC(=O)N(Cc1ccc(-c2ccccc2-c2nn[nH]n2)cc1)[C@H](C(=O)O)C(C)C`, which fluorescence ratio is on record?
A: 1.05 (inactive)

Q: For `C[C@H]1COc2c(N3CCN(C)CC3)c(F)cc3c(=O)c(C(=O)O)cn1c23`, which fluorescence ratio is on record?
A: 1 (inactive)

Q: For `O=[N+]([O-])c1cccc2cn[nH]c12`, which fluorescence ratio is on record?
A: 0.97 (inactive)

Q: For `COc1ccc(-c2cc(=O)c3c(OC)c(OC)c(OC)c(OC)c3o2)cc1OC`, which fluorescence ratio is on record?
A: 0.96 (inactive)

Q: For `CC(C(=O)O)c1ccc(-c2ccccc2)c(F)c1` (stereo not given), which fluorescence ratio is on record?
A: 0.9 (inactive) and 0.98 (inactive)

Tested on: Neuropilin-2 / VEGF-C interaction (human)
Assay: small molecules blocking Neuropilin-2/VEGF-C interaction – biochemical, microplate binding format, z-score (AID 743281; call rule not given here)
Conditions: microplate NRP2/VEGF-C binding assay; stronger effect = lower value

Q: For `COc1ccc(/C=C/C(=O)Nc2ccccc2C(=O)O)cc1OC`, which z-score is on record?
A: 0.915 (inactive)

Q: Which z-score does the source give for `Cc1cccc(C)c1NC(=O)C1CCCCN1C` (stereo not given) here?
A: -0.136 (inactive)

Q: Which z-score does the source give for `CC[C@H]1OC(=O)[C@H](C)[C@@H](O[C@H]2C[C@@](C)(OC)[C@@H](O)[C@H](C)O2)[C@H](C)[C@@H](O[C@@H]2O[C@H](C)C[C@H](N(C)C)[C@H]2O)[C@](C)(OC)C[C@@H](C)C(=O)[C@H](C)[C@@H](O)[C@]1(C)O` here?
A: -0.251 (inactive)

Q: With `CS(=O)(=O)c1ccc(C2=C(c3ccccc3)C(=O)OC2)cc1` as the molecule, how does the z-score read?
A: -0.0129 (inactive)

Q: For `Cc1occc(=O)c1O`, which z-score is on record?
A: -0.38 (inactive)

Q: Which z-score does the source give for `CCc1ccc(CCOc2ccc(CC3SC(=O)NC3=O)cc2)nc1` (stereo not given) here?
A: 0.637 (inactive)

Q: Which z-score does the source give for `CCCCC(=O)N(Cc1ccc(-c2ccccc2-c2nn[nH]n2)cc1)[C@H](C(=O)O)C(C)C` here?
A: -0.0697 (inactive)

Q: With `C[C@H]1COc2c(N3CCN(C)CC3)c(F)cc3c(=O)c(C(=O)O)cn1c23` as the molecule, how does the z-score read?
A: -0.188 (inactive)

Q: With `O=[N+]([O-])c1cccc2cn[nH]c12` as the molecule, how does the z-score read?
A: -0.0317 (inactive)

Q: Which z-score does the source give for `COc1ccc(-c2cc(=O)c3c(OC)c(OC)c(OC)c(OC)c3o2)cc1OC` here?
A: 0.248 (inactive)

Q: Which z-score does the source give for `CC(C(=O)O)c1ccc(-c2ccccc2)c(F)c1` (stereo not given) here?
A: -0.82 (inactive)

Molecular target: 6-phosphogluconate dehydrogenase, decarboxylating (Homo sapiens) (UniProt P52209)
Sequence (P52209 whole entry, looked up): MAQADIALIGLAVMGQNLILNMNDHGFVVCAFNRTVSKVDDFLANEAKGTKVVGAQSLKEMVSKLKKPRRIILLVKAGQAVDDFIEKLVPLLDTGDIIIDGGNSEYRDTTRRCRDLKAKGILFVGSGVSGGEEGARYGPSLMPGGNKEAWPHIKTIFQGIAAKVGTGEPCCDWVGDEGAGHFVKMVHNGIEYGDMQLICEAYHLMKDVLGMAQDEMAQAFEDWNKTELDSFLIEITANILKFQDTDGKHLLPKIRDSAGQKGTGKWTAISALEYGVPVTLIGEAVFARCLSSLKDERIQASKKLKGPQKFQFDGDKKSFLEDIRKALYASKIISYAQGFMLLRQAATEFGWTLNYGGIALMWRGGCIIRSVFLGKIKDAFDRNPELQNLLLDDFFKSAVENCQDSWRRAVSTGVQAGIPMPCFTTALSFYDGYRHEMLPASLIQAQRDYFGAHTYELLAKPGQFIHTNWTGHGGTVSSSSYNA
Assay: inhibition of human phosphogluconate dehydrogenase – biochemical, recombinant enzyme, NADPH absorbance, primary screen (AID 1159550)
Conditions: recombinant 6PGD, NADPH absorbance 341 nm; at 10 µM; stronger effect = higher value

Q: Which inhibition does the source give for `COC(=O)[C@H](c1ccccc1Cl)N1CCc2sccc2C1` here?
A: 3.19% (inactive)

Q: Which inhibition does the source give for `NCC1O[C@@H](O[C@H]2C(O)C(O[C@@H]3OC(CO)[C@H](O)[C@H](N)C3O)[C@@H](N)C[C@H]2N)C(O)[C@@H](O)[C@H]1O` (stereo not given in full) here?
A: -2.65% (inactive)

Q: With `COc1ccc(C[C@H](N)C(=O)N[C@H]2[C@@H](O)[C@H](n3cnc4c(N(C)C)ncnc43)O[C@@H]2CO)cc1` as the molecule, how does the inhibition read?
A: -10.2% (inactive)

Q: For `COc1ccc(/C=C/C(=O)Nc2ccccc2C(=O)O)cc1OC`, which inhibition is on record?
A: 5.84% (inactive)

Q: For `CC1=C(/C=C/C(C)=C/C=C/C(C)=C\C(=O)O)C(C)(C)CCC1`, which inhibition is on record?
A: 16.8% (inactive)

Q: Which inhibition does the source give for `Cc1cccc(C)c1NC(=O)C1CCCCN1C` (stereo not given) here?
A: 10.7% (inactive)

Q: Which inhibition does the source give for `COc1ccc2c(c1)[C@@]1(C)CC[C@@H](O)C[C@@H]1CC2` here?
A: 13.3% (inactive)

Q: For `O[C@@H]1[C@@H](O)[C@@H]2OC[C@@H](O2)[C@H]1O`, which inhibition is on record?
A: -10.4% (inactive)

Q: For `O=c1ccc2ccc(O)c(O)c2o1`, which inhibition is on record?
A: 2.02% (inactive)

Q: Which inhibition does the source give for `CN(C)c1nc(N(C)C)nc(N(C)C)n1` here?
A: 11.2% (inactive)

Q: With `CC[C@H]1OC(=O)[C@H](C)[C@@H](O[C@H]2C[C@@](C)(OC)[C@@H](O)[C@H](C)O2)[C@H](C)[C@@H](O[C@@H]2O[C@H](C)C[C@H](N(C)C)[C@H]2O)[C@](C)(OC)C[C@@H](C)C(=O)[C@H](C)[C@@H](O)[C@]1(C)O` as the molecule, how does the inhibition read?
A: 2.59% (inactive)

Q: For `COC(=O)C[C@H]1C(C)(C)C(OC(C)=O)[C@]2(O)C=C3C4CC(=O)O[C@@H](c5ccoc5)[C@]4(C)CCC3[C@@]1(C)C2=O` (stereo not given in full), which inhibition is on record?
A: -4.04% (inactive)

Q: Which inhibition does the source give for `CC[C@H](C(=O)[C@@H](C)[C@@H](O)[C@H](C)[C@@H]1O[C@@H]([C@@H](CC)C(=O)O)CC[C@@H]1C)[C@H]1O[C@]2(C=C[C@@H](O)[C@]3(CC[C@@](C)([C@H]4CC[C@](O)(CC)[C@H](C)O4)O3)O2)[C@H](C)C[C@@H]1C` here?
A: 2.61% (inactive)

Q: For `CC1=CCCC(C)=CCC(C)(C)C=CC1`, which inhibition is on record?
A: -0.753% (inactive)

Q: Which inhibition does the source give for `CNCCC(Oc1ccc(C(F)(F)F)cc1)c1ccccc1` (stereo not given) here?
A: 19% (inactive)

Q: For `CC(=O)O[C@H]1C[C@@H](OC(C)=O)C(C)(C)[C@@H]2C[C@@H](O)[C@@]3(C)[C@H](CC[C@]4(C)[C@@H](c5ccoc5)OC(=O)[C@H]5O[C@@]534)[C@@]12C`, which inhibition is on record?
A: 13.5% (inactive)

Q: With `C#CCCCCCCCCCCCC(=O)CC(O)COC(C)=O` (stereo not given) as the molecule, how does the inhibition read?
A: -5.7% (inactive)

Q: Which inhibition does the source give for `CS(=O)(=O)c1ccc(C2=C(c3ccccc3)C(=O)OC2)cc1` here?
A: -26.3% (inactive)

Q: With `Cc1occc(=O)c1O` as the molecule, how does the inhibition read?
A: 8.86% (inactive)

Q: Which inhibition does the source give for `C[C@H]1[C@@H](O)O[C@@H]2OC3(C)CC[C@H]4[C@H](C)CC[C@@H]1[C@@]24OO3` here?
A: -22.8% (inactive)

Q: For `Nc1ncnc2c1ncn2[C@@H]1O[C@H](CO)[C@@H](O)[C@@H]1O`, which inhibition is on record?
A: -15.7% (inactive)

Q: For `CC(C)NCC(O)COc1ccc(CC(N)=O)cc1` (stereo not given), which inhibition is on record?
A: -17.1% (inactive)

Q: With `C[N+]1(C)CCCC(OC(=O)C(O)(c2ccccc2)c2ccccc2)C1` (stereo not given) as the molecule, how does the inhibition read?
A: -19.7% (inactive)

Q: For `COC(=O)C[C@H]1C(C)(C)C2(Cl)O[C@@]34CC2C(=O)[C@]1(C)C3CC[C@]1(C)C4=CC(=O)O[C@H]1c1ccoc1` (stereo not given in full), which inhibition is on record?
A: 6.04% (inactive)

Q: With `CC(C)NCC(O)COc1cccc2ccccc12` (stereo not given) as the molecule, how does the inhibition read?
A: 13.6% (inactive)

Q: With `COC(=O)c1cc(OC)c(=O)c2c(OC)c(OC)ccc2c1` as the molecule, how does the inhibition read?
A: 7.65% (inactive)

Q: With `CC(=O)c1cc2c(cc1O)OC(C)(C)C=C2` as the molecule, how does the inhibition read?
A: 16.8% (inactive)

Q: With `CCOC(=O)C1(O)Oc2cc(OC)cc(OC)c2C(=O)C1c1ccccc1` (stereo not given) as the molecule, how does the inhibition read?
A: -4.01% (inactive)

Q: For `COc1ccc2c(=O)cc(-c3ccccc3OC)oc2c1`, which inhibition is on record?
A: 3.35% (inactive)

Q: For `C[C@H](CCC(=O)O)[C@H]1CC[C@H]2[C@@H]3C[C@H](O)[C@@H]4C[C@H](O)CC[C@]4(C)[C@H]3CC[C@]12C`, which inhibition is on record?
A: 2.54% (inactive)

Q: Which inhibition does the source give for `CCc1ccc(CCOc2ccc(CC3SC(=O)NC3=O)cc2)nc1` (stereo not given) here?
A: 6.81% (inactive)

Q: With `CCCCC(=O)N(Cc1ccc(-c2ccccc2-c2nn[nH]n2)cc1)[C@H](C(=O)O)C(C)C` as the molecule, how does the inhibition read?
A: -2.51% (inactive)

Q: For `C[C@H]1COc2c(N3CCN(C)CC3)c(F)cc3c(=O)c(C(=O)O)cn1c23`, which inhibition is on record?
A: 0.836% (inactive)

Q: Which inhibition does the source give for `O=[N+]([O-])c1cccc2cn[nH]c12` here?
A: -14.4% (inactive)

Q: For `COc1ccc(-c2cc(=O)c3c(OC)c(OC)c(OC)c(OC)c3o2)cc1OC`, which inhibition is on record?
A: 2.3% (inactive)

Q: Which inhibition does the source give for `C=CCCCCCCCCCCC[C@@H](O)C[C@@H](O)CO` here?
A: -7.76% (inactive)

Q: Which inhibition does the source give for `COC(=O)C(O)[C@H]1C(C)(C)[C@@H](OC(C)=O)[C@@H]2CC3=C4CC(=O)O[C@@H](c5ccoc5)[C@]4(C)CCC3[C@@]1(C)C2=O` (stereo not given in full) here?
A: 12.8% (inactive)

Q: With `C=C(C)C1Cc2c(ccc(C(=O)O)c2O)O1` (stereo not given) as the molecule, how does the inhibition read?
A: -0.806% (inactive)

Q: Which inhibition does the source give for `CC1=CC(=O)C2C(C)(C)CCCC2(C)C1(O)CCc1ccoc1` (stereo not given) here?
A: -22.2% (inactive)

Q: With `CC(C(=O)O)c1ccc(-c2ccccc2)c(F)c1` (stereo not given) as the molecule, how does the inhibition read?
A: 19% (inactive)
